USP1 inh – USP1/UAF1 (human) deubiquitinase inhibition | recombinant USP1/UAF1, Ub-Rhodamine cleavage fluorescence | actives 0.23% (n = 390,000) | Potency, µM (series often up to 57.1 µM), hits mostly inhibitors; note: nearly all actives have a fitted effect of over 60% in size
Target sequence (O94782 whole entry, looked up): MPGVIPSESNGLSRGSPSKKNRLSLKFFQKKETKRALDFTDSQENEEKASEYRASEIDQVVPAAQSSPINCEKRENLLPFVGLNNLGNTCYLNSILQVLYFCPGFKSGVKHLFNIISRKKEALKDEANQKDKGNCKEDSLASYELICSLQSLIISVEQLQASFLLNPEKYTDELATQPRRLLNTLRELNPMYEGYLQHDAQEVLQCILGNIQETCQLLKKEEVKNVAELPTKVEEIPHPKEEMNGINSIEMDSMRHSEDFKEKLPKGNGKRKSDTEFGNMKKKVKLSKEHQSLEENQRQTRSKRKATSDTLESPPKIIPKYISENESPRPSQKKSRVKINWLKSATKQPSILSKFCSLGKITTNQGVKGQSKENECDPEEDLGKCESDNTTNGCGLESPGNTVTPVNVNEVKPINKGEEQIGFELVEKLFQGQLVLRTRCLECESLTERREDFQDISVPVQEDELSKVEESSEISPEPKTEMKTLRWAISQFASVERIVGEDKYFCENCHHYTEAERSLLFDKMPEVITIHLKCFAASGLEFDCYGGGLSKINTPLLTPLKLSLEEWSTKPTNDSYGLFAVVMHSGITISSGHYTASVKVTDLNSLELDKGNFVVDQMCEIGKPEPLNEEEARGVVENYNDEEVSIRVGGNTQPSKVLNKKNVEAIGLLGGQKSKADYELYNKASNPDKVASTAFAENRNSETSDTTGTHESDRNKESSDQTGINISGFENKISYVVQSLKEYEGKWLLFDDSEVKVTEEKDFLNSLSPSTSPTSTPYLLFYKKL
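USP1/UAF1 complex (1 nM) preincubated 15 min at room temperature with compound, then Ub-Rho substrate (150 nM final) added. Kinetic fluorescence at 480/540 nm over 6 reads at 60 s intervals; 50 mM HEPES pH 7.8, 0.5 mM EDTA, 0.1 mg/ml BSA, 1 mM TCEP, 0.01% Tween-20.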
Coupling enz – coupling enzyme interference in Giardia aldolase counter-screen; AID 2472; actives 0.67% (n = 290,000); activity change, negative = inhibition, % at 58.2 µM, hits read low; coupling enzyme system counterscreen, AmpLite Red fluorescence; in the data active = activity change below about -30%
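Counterscreen of the coupled detection system alone, without aldolase: glyceraldehyde-3-phosphate coupling enzymes plus AmpLite Red readout. Compounds at 57.5 uM final, 10 min RT preincubation, 20 min RT reaction, fluorescence 525/598 nm.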
Tau fibril ThT – inhibitors of human tau fibril formation, thioflavin T binding | P10636 | recombinant tau K18 P301L, heparin-induced fibrillization, ThT fluorescence | Potency, µM (top dose mostly 57.4 µM), most hits filed as inhibitors | actives 2.1% (n = 270,000) | AID 1460; note: nearly all actives have a fitted effect of over 55% in size
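ThT emission at 510 nm, taken 1 hr after adding 30 uM dye, quantifies aggregates formed when 20 uM heparin acts on human tau K18 P301L for 6 hr at 37 C.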
Tau fluor counter – counter-screen for tau fibril formation inhibitors; Potency, µM (titrated, usually from 57.7 µM); tau K18 P301L (four-repeat tau fragment) Alexa594 fluorescence, heparin fibrillization; actives 0.93% (n = 280,000); note: nearly all actives have a fitted effect of over 55% in size
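Human K18 P301L tau (15 uM unlabeled plus 0.24 uM Alexa 594-labeled, final) in 100 mM sodium acetate pH 7 was mixed with compound and 20 uM heparin and incubated 6 hr at 37 C.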
Tau fibril FP – blocks human tau fibril formation measured by polarization. P10636. K18 P301L tau heparin fibrillization, Alexa594 FP, 6 h. Potency, µM (highest dose often 57.7 µM), hits mostly inhibitors. actives 0.39% (n = 280,000); note: nearly all actives have a fitted effect of over 55% in size
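Read-out: fluorescence polarization of Alexa 594-labeled tau (0.24 uM), 555 nm excitation, 632 nm emission. Mixtures held 15 uM unlabeled K18 P301L, compound and 20 uM heparin, pH 7 acetate buffer, incubated 6 hr at 37 C.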
Large screens that a line does not name were inactive; [ ] = another dose, or the depositor's remark. Shown are actives, neighbours in structure and some others; about 2.3% of the full set was active somewhere. Unless noted, calls come from the whole dose curve; as a rule, active = well fitted curve in the direction sought with a large enough effect; inconclusive = small, poorly fitted or top-dose-only effect, or another doubt; inactive = no such curve, though single readings can be large; an effect the other way counts as inactive or inconclusive.

Cc1ccc(N2C(=O)N(CC(=O)Nc3ccc([N+](=O)[O-])cc3)C(=O)C2C)cc1 (configuration not stated)	none (no result: Coupling enz, Tau fibril ThT, Tau fluor counter, Tau fibril FP)
CCNC(=O)COC(=O)COc1ccc(Cl)cc1C	none
Cc1cc2cc(C(c3nnnn3Cc3ccccc3)N3CCc4ccccc43)c(=O)[nH]c2cc1C (configuration not stated)	Coupling enz -45, Tau fibril ThT 16µM, Tau fibril FP inconclusive
O=[N+]([O-])c1cccc(-c2ccc(C(=S)N3CCN(c4ccccc4)CC3)o2)c1	Tau fibril ThT 20µM, Tau fluor counter inconclusive, Tau fibril FP inconclusive
CC(C)[C@H](NC(=O)OC(C)(C)C)[C@@H](O)CC(=O)C(C)(C)C	none (no result: USP1 inh)
c1ccc(-c2cnc(CSc3nnc4ccccn34)o2)cc1	Coupling enz -37
CC1=NN(c2ccc(C)cc2)C(=O)/C1=C\C=C\c1ccccc1	USP1 inh inconclusive, Tau fibril ThT 7.1µM, Tau fluor counter 7.9µM[quencher], Tau fibril FP inconclusive
O=C1C(Nc2cccc(O)c2)=C(N2CCCCC2)C(=O)c2ccccc21	USP1 inh inconclusive, Coupling enz -51, Tau fibril ThT 14µM, Tau fluor counter 18µM[quencher], Tau fibril FP inconclusive
CC(C)(C)c1ccc(/C=C/C(=O)Nc2ccc(S(N)(=O)=O)cc2)cc1	Tau fluor counter inconclusive, Tau fibril FP inconclusive (no result: Coupling enz)
COC(=O)c1scc(-c2ccc(C)cc2)c1S(=O)(=O)N1CCN(c2ccc(C)cc2C)CC1	none (no result: Coupling enz)
CC(=O)N1CCN(c2ccc(NCc3cccs3)cc2)CC1	Tau fibril ThT 28µM, Tau fibril FP inconclusive
CCOc1ccc(N2CC(c3nc4ccccc4n3CCCOc3ccccc3OC)CC2=O)cc1 (configuration not stated)	Tau fibril ThT inconclusive (no result: Coupling enz)
N#C/C(=C\c1ccc(N2CCCCC2)o1)C(=O)Nc1cccc(Br)c1	USP1 inh 28.2µM, Tau fibril ThT inconclusive
O=C(Nc1ccc(Br)cc1F)C1CCN(c2nc3ccccc3[nH]2)CC1	USP1 inh inconclusive, Tau fibril ThT inconclusive (no result: Coupling enz)
COc1cc(C(=O)N(Cc2cccnc2)Cc2cc3cc4c(cc3[nH]c2=O)OCCO4)cc(OC)c1OC	Coupling enz -50
COc1cc(-c2nc(SCC(=O)Nc3ccc4c(c3)OCO4)c(-c3ccccc3)[nH]2)cc(OC)c1OC	USP1 inh inconclusive, Tau fibril ThT inconclusive, Tau fluor counter 5.6µM[quencher] (no result: Coupling enz)
Cc1cc(/C([O-])=C(/C(=S)Nc2ccc(F)cc2)[n+]2ccccc2)c(C)n1-c1ccc(F)cc1	Tau fibril ThT 28µM, Tau fluor counter inconclusive
COCCNc1nc(C)nc2c1nc(-c1ccccc1)n2C1CCN(Cc2ccccc2)C1 (configuration not stated)	none (no result: USP1 inh)
CC(=O)N1CCN(c2ccc(NCc3ccc(C)s3)cc2)CC1	Tau fibril ThT inconclusive, Tau fluor counter inconclusive, Tau fibril FP inconclusive
O=S(=O)(Nc1ccc(-c2csc(-c3ccccc3)n2)cc1)c1ccc(F)cc1	Tau fluor counter inconclusive, Tau fibril FP 11µM
C=CCn1cc(/C=N/Nc2nc3ccccc3[nH]2)c2ccccc21	Tau fibril ThT 7.9µM, Tau fluor counter 11µM[quencher]
CCOc1ccc(CNC(=O)CCCn2c(=O)c3cccn3c3ccccc32)cc1	Tau fibril ThT inconclusive, Tau fluor counter inconclusive (no result: Coupling enz)
CCC(C(=O)Nc1ccccc1)n1nc(-c2cc(C)ccc2C)ccc1=O (configuration not stated)	none (no result: Coupling enz)
CC(=O)c1c(C)[nH]c(C(=O)Nc2nc(-c3ccc(-c4ccccc4)cc3)cs2)c1C	Tau fluor counter inconclusive, Tau fibril FP 40µM
O=C(CSc1ncc(-c2ccccc2)[nH]1)Nc1ccccc1	Tau fluor counter inconclusive
COC(=O)c1ccc(CC(=O)c2c(C)cc(O)cc2O)o1	Tau fibril ThT 28µM, Tau fluor counter inconclusive, Tau fibril FP inconclusive
COc1cc(/C=C/c2ccc3cccc(OC)c3n2)c(OC(C)=O)c([N+](=O)[O-])c1	Tau fibril ThT 2.8µM, Tau fluor counter inconclusive, Tau fibril FP inconclusive
CCCCn1c(CNC(=O)C23CC4CC(CC(C4)C2)C3)nnc1SCC(=O)Nc1ccc(F)cc1	Tau fluor counter inconclusive (no result: Coupling enz)
CCC(C)NC(=O)C1=CC(c2ccc3c(c2)OCO3)=NS(=O)(=O)N1C (configuration not stated)	Tau fibril ThT inconclusive (no result: Coupling enz)
CCN1CCN(c2cc(C)c3cc(NC(=O)Cc4ccc(OC)c(OC)c4)ccc3n2)CC1	USP1 inh inconclusive, Tau fibril ThT inconclusive
CC1=NN(c2ccc([N+](=O)[O-])cc2)C(=O)C1[N+](=O)[O-] (configuration not stated)	Tau fibril ThT 13µM, Tau fluor counter inconclusive (no result: USP1 inh)
Cn1c(/C=N/Nc2nc3ccccc3[nH]2)nc2ccccc21	Tau fibril ThT 4µM, Tau fluor counter inconclusive
COc1ccc(NC(=O)c2cccnc2Nc2ccc(OC)cc2)cc1	Tau fibril ThT inconclusive, Tau fluor counter 14µM[quencher], Tau fibril FP inconclusive
O=[N+]([O-])c1cc(-c2ccc(C(=S)N3CCOCC3)o2)ccc1Cl	USP1 inh inconclusive, Coupling enz -32, Tau fibril ThT 14µM, Tau fluor counter inconclusive, Tau fibril FP inconclusive
COC(=O)C1=C(C(=O)OC)SC(=C2C(=S)C(C)(C)N(C(=O)CC(C)C)c3ccccc32)S1	Tau fibril ThT 1.1µM, Tau fluor counter inconclusive, Tau fibril FP inconclusive
CC(=O)c1cc(-c2ccc(F)cc2)n(CC(=O)NC2CCC(C)CC2)c1C (configuration not stated)	none (no result: Coupling enz)
S=C(Nc1ccccc1)Nc1ccc(OCc2ccc(Cl)cc2Cl)cc1	Tau fibril ThT inconclusive, Tau fluor counter 14µM[quencher]
O=C(CSc1nc(-c2ccccc2)[nH]c1-c1ccccc1)Nc1ccc2c(c1)OCO2	Tau fibril ThT inconclusive, Tau fluor counter 7.1µM[quencher] (no result: Coupling enz)
C(=N\Nc1ccccc1)/c1nc2ccccc2s1	Tau fibril ThT inconclusive, Tau fluor counter 13µM[quencher], Tau fibril FP inconclusive
COc1ccc(N/C=C/C(=O)C(F)(F)F)cc1	none
CCO/C(=C/c1sc2ccc(OC)cc2[n+]1CCCS(=O)(=O)[O-])CC	none
CC[n+]1c(/C=C2/C=C(C)CC(C)C2)sc2ccccc21 (configuration not stated)	Tau fibril ThT inconclusive
O=C(Nc1ccc([N+](=O)[O-])cc1Cl)c1cc(Cl)ccc1O	Tau fibril ThT 7.08µM, Tau fluor counter inconclusive
O=[N+]([O-])c1ccc(Cl)c(/C=N/N2CCN(c3ccccc3)CC2)c1	Tau fibril ThT inconclusive, Tau fluor counter inconclusive
O=[N+]([O-])c1ccccc1/C=C\C=N\N1CCN(c2ccccc2)CC1	Tau fibril ThT 12.6µM, Tau fluor counter inconclusive
COc1ccc2[nH]c(=O)c(C(c3nnnn3CC3CCCO3)N3CCc4ccccc4C3)cc2c1 (configuration not stated)	none
Cc1ccc(C)c(N2CCN(C(=O)CCc3c(C)nn(-c4ccc(N5CCCC5)nn4)c3C)CC2)c1	none (no result: Coupling enz)
COc1cccc(Cn2c(=O)c(C)nc3cnc(N4CCOCC4)nc32)c1	none (no result: USP1 inh, Tau fibril ThT, Tau fluor counter, Tau fibril FP)
Brc1cc2[nH]cnc2c2ccccc12	USP1 inh inconclusive, Coupling enz -39, Tau fibril ThT inconclusive, Tau fluor counter inconclusive
CCC(=O)N1CCc2cc(Br)cc(S(=O)(=O)CCC(=O)Nc3cccc(Cl)c3)c21	none (no result: Coupling enz)
Cc1ccc2[nH]c(=O)c(C(c3nnnn3C3CCCC3)N3CCCc4ccccc43)cc2c1 (configuration not stated)	Coupling enz -44, Tau fibril ThT inconclusive
COc1ccc(NC(=O)Nc2sc3nc4n(c(=O)c3c2C)CCC(C)CC4)cc1OC (configuration not stated)	Tau fibril ThT inconclusive, Tau fluor counter 8.9µM[quencher], Tau fibril FP inconclusive (no result: Coupling enz)
Fc1cccc(C[n+]2csc3ccccc32)c1	Tau fibril ThT 25.1µM, Tau fibril FP inconclusive
